Pf growth 96h: Primary qHTS for delayed death inhibitors of the malarial parasite plastid, 96 hour incubation; AID 504834, 2011; actives 6.9% (n = 320,000); P. falciparum luciferase reporter growth, 96 h; Potency, µM (series often up to 28.7 µM), for the others: top-dose activity change, negative = inhibition, most hits filed as inhibitors; also: potency is read from the fitted curve at half-maximal effect; % is scaled to controls: 0 for no effect and ±100 for the full control effect
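Cell-based qHTS: luciferase-tagged P. falciparum in erythrocytes (2% hematocrit, 0.05% parasitemia final) incubated with compounds for 96 hours, 37 C, 5% CO2; luciferase detection reagent then added and luminescence measured.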
Shiga inhibitor: A qHTS for Small Molecule Inhibitors of Shiga Toxin | Vero cells, Shiga toxin protein synthesis inhibition reporter | inhibition, % at 38.7 µM | actives 9.2% (n = 290,000) | AID 2315, 2010; in the data active = inhibition mostly above about 28%, no sharp cut-off; inactive = mostly below about 43%; also: 0% is about no effect
CHX counter: Cycloheximide Counterscreen for Small Molecule Inhibitors of Shiga Toxin | actives 12% (n = 300,000) | max response, % | cell reporter, cycloheximide protein synthesis inhibition counterscreen; in the data active = max response mostly above about 13%, no sharp cut-off; inactive = mostly below about 14%; also: read at 38.3 µM for the half of the compounds with a filed dose; 0% is about no effect
Pf growth 48h: Primary qHTS for delayed death inhibitors of the malarial parasite plastid, 48 hour incubation | P. falciparum luciferase growth in erythrocytes, 48 h | actives 5.9% (n = 310,000) | Potency, µM (highest dose often 28.7 µM), for the others: at the top dose activity change, negative = inhibition, usual class: inhibitors | AID 504832, 2011; also: potency is read from the fitted curve at half-maximal effect; % is scaled to controls: 0 for no effect and ±100 for the full control effect
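Parasite viability was followed by luminescence of a genomically integrated firefly luciferase. Cultures held 0.1% parasitemia at 2% hematocrit (final), incubated under 5% CO2 at 37 C.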
HCMV inh: qHTS Assay for inhibitors of the human cytomegalovirus (HCMV) | activity change, negative = inhibition, % at 57.5 µM | HFF cells, HCMV-luciferase reporter, 72 h; stronger effect = lower value | actives 4.5% (n = 410,000); in the data active = activity change below about -60%; inconclusive = no clear call, values can overlap the other calls; inactive = above about -39%; also: % is scaled to controls: 0 for no effect and ±100 for the full control effect
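After 16 h attachment at 37C, HFF cells received test compound and HCMV-luciferase (1 PFU/cell); reporter luminescence read 72 h later, data normalized against buffer-only and known inhibitor Salinomycin.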
* = called active by the depositor; u = inconclusive; x = not tested or not shown; [ ] = another dose, or the depositor's remark. Most compounds without a hit are left out; they make up all but 20% or so of the library. Unless noted, calls follow the shape of the dose curve; as a rule, active = well fitted inhibition curve with a large enough effect; inconclusive = small, poorly fitted or top-dose-only effect, or another doubt; inactive = no such curve, though single readings can be large or run the other way.

SMILES | Pf growth 96h | Shiga inhibitor | CHX counter | Pf growth 48h | HCMV inh
O=S(=O)(c1cccc2nsnc12)N1CCNCC1 | 47.5% | 6.3 | -2.2 | 18.1% | -15.6
CCc1cc(C(=O)NNC(=O)CCl)sc1C | 1.47µM* | -3.5 | 20.3 | 1.04µM* | -64.4*
COc1ccc(C2CC(C(F)(F)F)n3ncc(C(=O)Nc4cccc(O)c4)c3N2)cc1OC (stereo unspecified) | x | -7.8 | 8.3 | 10.4µM* | -21.1
CC1CCCC(C)N1C(=O)CSc1nc2ncnc(N)c2[nH]1 (stereo unspecified) | 0.738µM* | 18.5 | -2.2 | 6.4% | -14.2
CCCCOC(=O)c1ccc(NC2=NS(=O)(=O)c3ccccc32)cc1 | x | x | x | x | 1.3
Cn1cnnc1SCC(=O)Nc1ccccc1Oc1ccccc1 | -3.4% | 17.2 | 8.3 | 88.9% | 18.7
CCCCCn1c(=O)c(C(=O)Nc2ccccc2N)c(O)c2ccccc21 | 334.1% | x | -2.5 | 4.15µM* | -37.7
COc1cc(CNCCCN2CCOCC2)c(Br)cc1OCC(=O)Nc1ccccc1C | u | 34.1 | 11.7 | 10.4µM* | -8.8
CCN(CC)CCCN(Cc1cc2cc3c(cc2[nH]c1=O)OCO3)C(=O)Nc1ccccc1OC | 10.4µM* | -4.7 | -1.3 | u | -12.2
Cc1ccc(S(=O)(=O)N2CC=C(c3c(C)n(CC(=O)N4CCCC4)c4ccccc34)CC2)cc1C | x | -3.0 | -5.5 | x | -16.1
COc1ccc(/C=N/NC(=O)c2ccc(CSc3nc(C)cc(C)n3)cc2)cc1O | u | -6.3 | 4.0 | u | -65.7*
Cc1cc(C)c2ccc(=O)n(CC(=O)N/N=C/c3ccccc3Cl)c2n1 | 4.2% | -1.4 | 1.9 | 2.62µM* | -36.7
CC1CCCCN1S(=O)(=O)c1ccc(NC(=O)c2cccs2)cc1 (stereo unspecified) | u | 36.8 | 13.5 | 14.7µM* | -25.0
Cc1nc2nc(-c3ccccc3)[nH]n2c(=O)c1C | x | 44.4 | 14.6 | 39.0% | 114.1
CC(=O)C1=CCC(c2ccc(Cl)c(Cl)c2)N(S(=O)(=O)c2ccc(C)cc2)C1 (stereo unspecified) | x | x | x | x | -23.4
Cc1ccc(S(=O)(=O)Cc2ccc(C(=O)N3CCN(c4cccc(C)c4C)CC3)o2)cc1 | 3.7µM* | -8.2 | -2.7 | -1.9% | -34.6
O=C(CSc1nnc(-c2ccc(F)cc2)o1)N1CCCCC1 | -0.6% | 67.4* | 26.8* | 75.5% | 59.9
COc1ccc(C(=O)CSc2n[nH]c(-c3ccco3)n2)cc1 | 1.17µM* | 11.0 | -2.1 | 8.2% | -29.8
COc1ccc2sc(N(CCCN(C)C)C(=O)c3ccc(S(=O)(=O)N4CCCc5ccccc54)cc3)nc2c1 | 8.28µM* | x | x | 7.38µM* | -15.0
CCOC(=O)Cc1ccc(NC(=O)N2CCSc3ccccc32)cc1 | x | x | x | x | 0.0
COc1cc(OC)cc(C(=O)Nc2ccc(NC(=O)c3ccco3)c(C)c2)c1 | 6.3% | 36.5 | 0.8 | 62.2% | 4.8
COc1ccc(CC(=O)Nc2cc(Cl)ccc2N2CCCC2)cc1 | -24.9% | -6.6 | -2.1 | u | -62.9*
CC(=O)N1c2ccc(C)cc2Sc2c1ccc1ccccc21 | x | x | x | x | -61.5*
CCOc1ccc2oc(C(=O)OCC(=O)N3C(C)CCCC3C)c(C)c2c1 (stereo unspecified) | u | x | x | u | 0.0
FC(F)(F)c1ccccc1CN1CCN(Cc2ccccc2)CC1 | 34.9% | 11.5 | -5.0 | x | 15.5
SMILES | Pf growth 96h | Shiga inhibitor | CHX counter | Pf growth 48h | HCMV inh
C[C@@H]1CN([C@H](C)CO)C(=O)CCCn2cc(nn2)CO[C@H]1CN(C)C(=O)Nc1ccc2c(c1)OCO2 | x | x | x | x | 26.8
COC(=O)c1ccc(NC(=O)C2C3CCC(C3)C2C(=O)O)cc1 (stereo unspecified) | 38.9% | 11.9 | 3.5 | 5.4% | 5.4
CCCCn1c(N)c(N(CCOC)C(=O)c2cnc(C)cn2)c(=O)[nH]c1=O | 10.9% | x | x | -4.9% | -32.2
N#Cc1ccccc1NC(=O)C(=O)NCCc1csc2nc(-c3cccc(F)c3)nn12 | x | x | x | x | -12.5
CCC(C(=O)NC1CCCC1)N(Cc1ccco1)C(=O)Cn1nnc(-c2ccc(C)cc2)n1 (stereo unspecified) | 9.28µM* | 8.1 | 2.8 | u | -5.9
CCOc1cc(N2CCCC2)ccc1[N+](=O)[O-] | 6.57µM* | -0.9 | -3.3 | 9.5% | 14.8
O=c1c(Cc2c(F)cccc2Cl)c(O)ccn1CCCN1CCOCC1 | 68.5%[5.75 µM] | 1.7 | 12.4 | 2.7% | -5.0
COc1ccc(C(c2nnnn2Cc2ccc(F)cc2)N2CCN(c3ccc(OC)cc3)CC2)cc1 (stereo unspecified) | 50.1% | -6.2 | -0.8 | 10.4µM* | 29.9
O=C(Cc1ccc([N+](=O)[O-])cc1)c1c(O)cc(O)cc1O | 2.0% | 19.4 | 15.9* | 3.1% | -21.6
CC(C)OCC1CC(CC(=O)Nc2ccc([N+](=O)[O-])cc2)C(=O)O1 (stereo unspecified) | 19.6% | 5.5 | -3.4 | 48.9% | u
NCC(=O)Nc1ccc(Cl)cc1C(=O)c1ccc[nH]1 | 5.22µM* | -7.5 | -1.8 | u | -65.8*
CC1(CC(=O)N/N=C/c2ccc(-c3cccc(C(F)(F)F)c3)o2)OCCO1 | u | 3.0 | -1.3 | -14.3% | -17.2
Cc1cc(C)cc(N(CCC#N)C(=O)COC(=O)C2CCN(c3ccc(C(F)(F)F)cn3)CC2)c1 | u | x | x | u | 23.8
CCC(CC)CN1CCC(CN2C(=O)C(=O)NC[C@@H]2CC(C)C)CC1 | x | x | x | x | 7.9
COc1cc(-c2nc3ccccn3c2/N=C/c2cc(OC)c(O)cc2Cl)ccc1O | 8.7% | 21.7* | 30.0* | 7.1% | -7.8
COc1ccc(/C=N/N2CCN(c3ccccc3OC)CC2)cc1Br | -22.0% | x | 29.8* | 71.7% | 37.3
CCOc1ccc(S(=O)(=O)N2CCC(n3c(C)nc4cccnc43)CC2)cc1 | x | x | x | x | -36.6
Cc1ccc(OCC(=O)NC2CC(C)(C)NC(C)(C)C2)c(C)c1 | 34.7% | 14.9 | -1.0 | 26.8% | -3.8
Clc1ccccc1-c1nc2c(NCc3ccccc3)nccc2[nH]1 | x | x | x | x | 3.1
Cc1ccc(OCC(=O)c2cc(C)n(-c3ccccc3)c2C)c([N+](=O)[O-])n1 | 28.2% | 64.0* | 45.5* | 32.7% | -98.6*
COc1ccc(NC(=O)C(OC)c2ccccc2)cc1Cl (stereo unspecified) | 231.1% | 7.6 | 7.4 | -2.4% | -19.1
CCC(=O)N1c2ccc(S(=O)(=O)CCC(=O)N3CCN(c4ccc(F)cc4)CC3)cc2CC1C (stereo unspecified) | x | x | x | x | -24.0
CCn1c(=O)cc(SCC(=O)Nc2ccc(C)cn2)c2ccccc21 | u | 11.0 | 13.8 | 7.4% | -94.6*
CCOC(=O)C1(CC2CC2)CCN(C(=O)c2cc(OC)nc3ccccc23)CC1 | 0.4% | 87.9* | 30.8* | u | 36.3

Source: PubChem
